The record followed here is the supplement of paper PMC10981050.

One may read the cell viability as a read-out of living cells in per cent, often relative to untreated cells.

What all share (experiment): cell viability relative to vehicle control; higher = less cytotoxic
Holding throughout (details): 10 µM

In one experiment the test system is K562. The gist of the method: (§1)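 Screening covered the Selleck bioactive, kinase and epigenetic probe libraries, less identity-inconsistent compounds, on CRISPR-edited mutant clones and isogenic wild-type clones of four leukaemia lines. Cells, at 2000 per well in 50 µL medium, received a single 10 µM acoustically dispensed dose. After 48 h the supernatant was removed and CellTiter-Glo luminescence was read. Viability was analysed in Genedata Screener as percent of the on-plate vehicle control.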

Another experiment has as its system MARIMO. In a few lines: as §1
Another experiment has as its system MOLM14. In a few lines:
as §1

Another experiment concerns OCI-AML2. In a few lines:
as §1

“And” between values parts separate entries of the source, which are not always exact repeats. Equal entries are not always repeated.

For `O=C1CCc2ccccc2O1` [Dihydrocoumarin], the cell viability was 95.7% and 98.2% in the experiment with K562 (SRSF2 genotype: SRSF2 P95H/wt); 94.4% with K562 (SRSF2 genotype: SRSF2 wt/wt); 94.5% with MARIMO (SRSF2 genotype: SRSF2 P95H/wt); 105% with MARIMO (SRSF2 genotype: SRSF2 wt/wt); 105% in the experiment on MOLM14 (SRSF2 genotype: SRSF2 P95H/wt); 102% in the experiment with MOLM14 (SRSF2 genotype: SRSF2 wt/wt). The cell viability with OCI-AML2 (SRSF2 genotype: P95H/wt) is 93.6%; with OCI-AML2 (SRSF2 genotype: wt/wt), 100%.

Take `Cn1nccc1Nc1nccc(-c2cc3c(s2)C(C)(C)N(CCN2CCOCC2)C3=O)n1`: the cell viability in the experiment with K562 (SRSF2 genotype: SRSF2 P95H/wt) is 77.8% and 81.6%; with K562 (SRSF2 genotype: SRSF2 wt/wt), 76.5%; with MARIMO (SRSF2 genotype: SRSF2 P95H/wt), 39.5%; with MARIMO (SRSF2 genotype: SRSF2 wt/wt) it was 40.1%; in the experiment on MOLM14 (SRSF2 genotype: SRSF2 P95H/wt) it was 42.6%; in the experiment with MOLM14 (SRSF2 genotype: SRSF2 wt/wt), 37%. The cell viability was 38.6% in the experiment on OCI-AML2 (SRSF2 genotype: P95H/wt) and 43.2% in the experiment with OCI-AML2 (SRSF2 genotype: wt/wt).

In the case of `C[C@]12C=CC(=O)C=C1CC[C@@H]1[C@@H]2C(=O)C[C@@]2(C)[C@H]1CC[C@]2(O)C(=O)CO` [Prednisone (Adasone)], the cell viability is 102% and 107% with K562 (SRSF2 genotype: SRSF2 P95H/wt); 95.5% in the experiment on K562 (SRSF2 genotype: SRSF2 wt/wt); 104% in the experiment with MARIMO (SRSF2 genotype: SRSF2 P95H/wt); 101% in the experiment with MARIMO (SRSF2 genotype: SRSF2 wt/wt); 108% in the experiment with MOLM14 (SRSF2 genotype: SRSF2 P95H/wt); 107% in the experiment on MOLM14 (SRSF2 genotype: SRSF2 wt/wt). Also, the cell viability with OCI-AML2 (SRSF2 genotype: P95H/wt) came to 106%; in the experiment with OCI-AML2 (SRSF2 genotype: wt/wt) it was 110%.

For `OC[C@H]1NC[C@H](O)[C@@H](O)[C@@H]1O` [1-Deoxynojirimycin], the cell viability with K562 (SRSF2 genotype: SRSF2 P95H/wt) was 103% and 98.1%; in the experiment on K562 (SRSF2 genotype: SRSF2 wt/wt) it was 94.5%; in the experiment with MARIMO (SRSF2 genotype: SRSF2 P95H/wt) it was 103%; in the experiment with MARIMO (SRSF2 genotype: SRSF2 wt/wt) it was 107%; in the experiment on MOLM14 (SRSF2 genotype: SRSF2 P95H/wt) it was 97.8%; with MOLM14 (SRSF2 genotype: SRSF2 wt/wt) it was 106%. In addition, the figures for the cell viability with OCI-AML2 (SRSF2 genotype: P95H/wt) and with OCI-AML2 (SRSF2 genotype: wt/wt) were 96.4% and 108%, respectively.

On to `O=C(/C=C\n1cnc(-c2cc(C(F)(F)F)cc(C(F)(F)F)c2)n1)NNc1cnccn1` [Selinexor (KPT-330)], for which the cell viability in the experiment on K562 (SRSF2 genotype: SRSF2 P95H/wt) was 8.08% and 19.9%; with K562 (SRSF2 genotype: SRSF2 wt/wt), 13.9%; in the experiment on MARIMO (SRSF2 genotype: SRSF2 P95H/wt) it was 22.6%; in the experiment on MARIMO (SRSF2 genotype: SRSF2 wt/wt) it was 22.3%; in the experiment on MOLM14 (SRSF2 genotype: SRSF2 P95H/wt), 2.17%; with MOLM14 (SRSF2 genotype: SRSF2 wt/wt), 1.26%. The cell viability in the experiment on OCI-AML2 (SRSF2 genotype: P95H/wt) stood at 6.48%; in the experiment with OCI-AML2 (SRSF2 genotype: wt/wt), 11.4%.

As for `CCCCCCCCCCCCCCCCCCCCCC(=O)O` [Behenic Acid], the cell viability is 101% and 91.8% in the experiment on K562 (SRSF2 genotype: SRSF2 P95H/wt); 103% in the experiment with K562 (SRSF2 genotype: SRSF2 wt/wt); 97.7% in the experiment with MARIMO (SRSF2 genotype: SRSF2 P95H/wt); 112% in the experiment with MARIMO (SRSF2 genotype: SRSF2 wt/wt); 104% with MOLM14 (SRSF2 genotype: SRSF2 P95H/wt); 108% with MOLM14 (SRSF2 genotype: SRSF2 wt/wt). Further, the cell viability in the experiment on OCI-AML2 (SRSF2 genotype: P95H/wt) is 91.8%; with OCI-AML2 (SRSF2 genotype: wt/wt), 102%.

Turning to `Cn1cc(-c2ccncc2)c(-c2ccc(OCc3ccc4ccccc4n3)cc2)n1`, the cell viability in the experiment on K562 (SRSF2 genotype: SRSF2 P95H/wt) was 79.8% and 91.7%; in the experiment with K562 (SRSF2 genotype: SRSF2 wt/wt), 91.2%; in the experiment on MARIMO (SRSF2 genotype: SRSF2 P95H/wt), 93%; with MARIMO (SRSF2 genotype: SRSF2 wt/wt) it was 90.4%; with MOLM14 (SRSF2 genotype: SRSF2 P95H/wt) it was 65%; in the experiment on MOLM14 (SRSF2 genotype: SRSF2 wt/wt) it was 71.4%. The figures for the cell viability in the experiment on OCI-AML2 (SRSF2 genotype: P95H/wt) and with OCI-AML2 (SRSF2 genotype: wt/wt) were 71.5% and 68%, respectively.

As to `c1cncc(-c2cn[nH]n2)c1`, the cell viability with K562 (SRSF2 genotype: SRSF2 P95H/wt) is 78.5% and 56.7%; in the experiment with K562 (SRSF2 genotype: SRSF2 wt/wt) it was 64.2%; with MARIMO (SRSF2 genotype: SRSF2 P95H/wt), 88.4%; in the experiment with MARIMO (SRSF2 genotype: SRSF2 wt/wt), 96.6%; in the experiment with MOLM14 (SRSF2 genotype: SRSF2 P95H/wt), 88.6%; in the experiment with MOLM14 (SRSF2 genotype: SRSF2 wt/wt), 99.2%. Moreover, the results for the cell viability in the experiment on OCI-AML2 (SRSF2 genotype: P95H/wt) and with OCI-AML2 (SRSF2 genotype: wt/wt) were 31.8% and 34.6%, respectively.

As for `CC1(C)CCC(C)(C)c2cc(NC(=O)c3ccc(C(=O)O)cc3)ccc21` [Tamibarotene], the cell viability in the experiment on K562 (SRSF2 genotype: SRSF2 P95H/wt) was 94.1% and 91.6%; with K562 (SRSF2 genotype: SRSF2 wt/wt), 90.8%; in the experiment on MARIMO (SRSF2 genotype: SRSF2 P95H/wt), 93.1%; in the experiment with MARIMO (SRSF2 genotype: SRSF2 wt/wt) it was 99.2%; in the experiment on MOLM14 (SRSF2 genotype: SRSF2 P95H/wt), 88.8%; with MOLM14 (SRSF2 genotype: SRSF2 wt/wt), 98.3%. The results for the cell viability with OCI-AML2 (SRSF2 genotype: P95H/wt) and in the experiment with OCI-AML2 (SRSF2 genotype: wt/wt) were 37.4% and 61.5%, respectively.

On to `COc1ccc(C[C@@H]2c3cc(Oc4cc(C[C@@H]5c6cc(O)c(OC)cc6CCN5C)ccc4O)c(OC)cc3CCN2C)cc1` [Isoliensinine], for which the cell viability in the experiment on K562 (SRSF2 genotype: SRSF2 P95H/wt) is 50.4% and 50.8%; with K562 (SRSF2 genotype: SRSF2 wt/wt) it was 61.2%; in the experiment with MARIMO (SRSF2 genotype: SRSF2 P95H/wt), 10.2%; with MARIMO (SRSF2 genotype: SRSF2 wt/wt) it was 16.6%; in the experiment with MOLM14 (SRSF2 genotype: SRSF2 P95H/wt), 2.24%; in the experiment on MOLM14 (SRSF2 genotype: SRSF2 wt/wt), 1.04%. Also, the cell viability is 0.44% with OCI-AML2 (SRSF2 genotype: P95H/wt) and 0.95% with OCI-AML2 (SRSF2 genotype: wt/wt).
